Reference: PubChem BioAssay AID1159580 (chemical genetic matrix, 2015)
Out of some 5,500 compounds screened, about 2,000 (36%) were called active. Not shown: some 18% with an inconclusive outcome. Rule as the data show it: active = normalized growth mostly below about 0.91 (no sharp cut-off); inconclusive = no clear call, values can overlap the other calls; inactive = mostly above about 0.92. The list shows a part of the results.

Test: chemical genetic growth profiling, strain panel (AID 1159580);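 also: tested at 20 µM; growth read once vehicle control cultures reached saturation at 30 °C; 1 = growth at the plate median or of vehicle wells; lower values mean less growth of the strain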
Conditions: growth OD
[1] = S. cerevisiae deletion strains, locus YDR150W, strain NUM1, active compounds read low
[2] = S. cerevisiae deletion strains, locus YGR078C, strain PAC10, active compounds read low
[3] = S. cerevisiae deletion strains, locus YMR307W, strain GAS1, active compounds read low
[4] = S. cerevisiae deletion strains, locus YNL153C, strain GIM3, active compounds read low
[5] = S. cerevisiae deletion strains, locus YNL322C, strain KRE1, active compounds read low
[6] = S. cerevisiae deletion strains, locus YPL241C, strain CIN2, active compounds read low

Measured: normalized growth

CC#CCOC(=O)c1c(C)nc2sc3c(c2c1N)CCC(O)C3 (stereo not given)
inactive: S. cerevisiae deletion strains, locus YAL040C, strain CLN3, active compounds read low 1.06 | S. cerevisiae deletion strains, locus YCL061C, strain MRC1 (second series), active compounds read low 0.993 | [1] 0.987 | S. cerevisiae deletion strains, locus YDR363W, strain ESC2, active compounds read low 1 | S. cerevisiae deletion strains, locus YER002W, strain NOP16, active compounds read low 0.971 | [2] 0.982 | [3] 0.994 | [4] 1.18 | S. cerevisiae deletion strains, locus YNL175C, strain NOP13, active compounds read low 0.955 | S. cerevisiae deletion strains, locus YNL197C, strain WHI3, active compounds read low 0.967 | S. cerevisiae deletion strains, locus YNL224C, strain SQS1, active compounds read low 0.971 | [5] 0.982 | S. cerevisiae deletion strains, locus YOR083W, strain WHI5 (second series), active compounds read low 0.891 | [6] 0.99

CC1(C)CC2C1(O)CCC1(C)C=CC(O)C21CO (stereo not given)
inactive: S. cerevisiae deletion strains, locus YAL013W, strain DEP1, active compounds read low 0.99 | S. cerevisiae deletion strains, locus YBR021W, strain FUR4, active compounds read low 1.01 | S. cerevisiae deletion strains, locus YBR229C, strain ROT2, active compounds read low 0.995 | S. cerevisiae deletion strains, locus YCL029C, strain bik1, active compounds read low 0.975 | S. cerevisiae deletion strains, locus YDL035C, strain GPR1, active compounds read low 0.983 | S. cerevisiae deletion strains, locus YDL074C, strain BRE1, active compounds read low 1.03 | S. cerevisiae deletion strains, locus YDL101C, strain DUN1, active compounds read low 0.998 | S. cerevisiae deletion strains, locus YDL134C, strain PPH21, active compounds read low 0.998 | S. cerevisiae deletion strains, locus YDL185W, strain tfp1, active compounds read low 0.976 | S. cerevisiae deletion strains, locus YDL192W, strain arf1, active compounds read low 0.979 | S. cerevisiae deletion strains, locus YDR101C, strain arx1, active compounds read low 1 | [1] 0.987 | S. cerevisiae deletion strains, locus YDR162C, strain NBP2, active compounds read low 1.03 | S. cerevisiae deletion strains, locus YDR318W, strain mcm21, active compounds read low 0.975 | S. cerevisiae deletion strains, locus YDR388W, active compounds read low 0.993 | S. cerevisiae deletion strains, locus YDR502C, strain sam2, active compounds read low 1.01 | S. cerevisiae deletion strains, locus YEL061C, strain CIN8, active compounds read low 0.992 | S. cerevisiae deletion strains, locus YER110C, active compounds read low 0.959 | S. cerevisiae deletion strains, locus YER155C, strain BEM2, active compounds read low 0.995 | S. cerevisiae deletion strains, locus YER167W, strain BCK2, active compounds read low 0.982 | S. cerevisiae deletion strains, locus YGL078C, strain dbp3, active compounds read low 0.994 | S. cerevisiae deletion strains, locus YGL086W, strain mad1, active compounds read low 0.969 | S. cerevisiae deletion strains, locus YGL248W, strain PDE1, active compounds read low 0.993 | [2] 1.03 | S. cerevisiae deletion strains, locus YGR135W, strain pre9, active compounds read low 1.02 | S. cerevisiae deletion strains, locus YGR229C, strain SMI1, active compounds read low 1.03 | S. cerevisiae deletion strains, locus YGR252W, strain gcn5, active compounds read low 0.995 | S. cerevisiae deletion strains, locus YHR030C, strain SLT2, active compounds read low 0.982 | S. cerevisiae deletion strains, locus YHR079C, strain IRE1 (second series), active compounds read low 0.988 | S. cerevisiae deletion strains, locus YHR094C, strain hxt1, active compounds read low 0.98 | S. cerevisiae deletion strains, locus YHR129C, strain ARP1, active compounds read low 0.997 | S. cerevisiae deletion strains, locus YHR200W, strain rpn10, active compounds read low 0.984 | S. cerevisiae deletion strains, locus YIL066C, strain RNR3, active compounds read low 0.992 | S. cerevisiae deletion strains, locus YIL073C, strain SPO22, active compounds read low 0.873 | S. cerevisiae deletion strains, locus YIL125W, strain kgd1, active compounds read low 0.976 | S. cerevisiae deletion strains, locus YIR030C, strain dcg1, active compounds read low 0.99 | S. cerevisiae deletion strains, locus YJL095W, strain BCK1, active compounds read low 1.04 | S. cerevisiae deletion strains, locus YJL134W, strain LCB3, active compounds read low 0.992 | S. cerevisiae deletion strains, locus YJL168C, strain set2, active compounds read low 0.989 | S. cerevisiae deletion strains, locus YJL187C, strain SWE1 (second series), active compounds read low 1 | S. cerevisiae deletion strains, locus YJR043C, strain POL32, active compounds read low 0.994 | S. cerevisiae deletion strains, locus YJR075W, strain HOC1, active compounds read low 0.988 | S. cerevisiae deletion strains, locus YKL009W, strain mrt4, active compounds read low 0.95 | S. cerevisiae deletion strains, locus YKL068W, active compounds read low 0.98 | S. cerevisiae deletion strains, locus YKL085W, strain MDH1 (second series), active compounds read low 0.976 | S. cerevisiae deletion strains, locus YKL085W, strain MDH1, active compounds read low 0.976 | S. cerevisiae deletion strains, locus YKL190W, strain CNB1, active compounds read low 0.999 | S. cerevisiae deletion strains, locus YKR001C, strain vps1, active compounds read low 1 | S. cerevisiae deletion strains, locus YLR039C, strain RIC1, active compounds read low 0.945 | S. cerevisiae deletion strains, locus YLR058C, strain SHM2, active compounds read low 0.983 | S. cerevisiae deletion strains, locus YLR102C, strain apc9, active compounds read low 0.987 | S. cerevisiae deletion strains, locus YLR262C, strain YPT6, active compounds read low 0.936 | S. cerevisiae deletion strains, locus YLR268W, strain sec22, active compounds read low 1.02 | S. cerevisiae deletion strains, locus YLR330W, strain CHS5, active compounds read low 0.984 | S. cerevisiae deletion strains, locus YLR342W, strain FKS1 (second series), active compounds read low 0.994 | S. cerevisiae deletion strains, locus YLR371W, strain rom2, active compounds read low 0.969 | S. cerevisiae deletion strains, locus YLR418C, strain cdc73, active compounds read low 1.06 | S. cerevisiae deletion strains, locus YML016C, strain PPZ1, active compounds read low 0.994 | S. cerevisiae deletion strains, locus YML032C, strain rad52, active compounds read low 1.09 | S. cerevisiae deletion strains, locus YML124C, strain tub3, active compounds read low 0.988 | S. cerevisiae deletion strains, locus YMR078C, strain ctf18, active compounds read low 0.985 | S. cerevisiae deletion strains, locus YMR223W, strain ubp8, active compounds read low 0.977 | S. cerevisiae deletion strains, locus YMR263W, strain SAP30, active compounds read low 1.01 | [3] 1.08 | S. cerevisiae deletion strains, locus YNL067W, strain RPL9B, active compounds read low 1.03 | S. cerevisiae deletion strains, locus YNL128W, strain TEP1, active compounds read low 0.996 | [4] 1.03 | S. cerevisiae deletion strains, locus YNL233W, strain BNI4, active compounds read low 1.04 | S. cerevisiae deletion strains, locus YNL250W, strain rad50, active compounds read low 0.973 | S. cerevisiae deletion strains, locus YNL271C, strain bni1, active compounds read low 0.973 | S. cerevisiae deletion strains, locus YNL298W, strain CLA4, active compounds read low 0.977 | S. cerevisiae deletion strains, locus YNL307C, strain MCK1, active compounds read low 0.999 | [5] 0.981 | S. cerevisiae deletion strains, locus YNR052C, strain pop2, active compounds read low 0.963 | S. cerevisiae deletion strains, locus YOL006C, strain TOP1, active compounds read low 1.03 | S. cerevisiae deletion strains, locus YOL012C, strain htz1 1.26 | S. cerevisiae deletion strains, locus YOL147C, strain pex11, active compounds read low 0.977 | S. cerevisiae deletion strains, locus YOR061W, strain CKA2, active compounds read low 0.997 | S. cerevisiae deletion strains, locus YOR069W, strain VPS5, active compounds read low 0.994 | S. cerevisiae deletion strains, locus YOR136W, strain idh2, active compounds read low 0.984 | S. cerevisiae deletion strains, locus YOR144C, strain elg1, active compounds read low 0.984 | S. cerevisiae deletion strains, locus YOR184W, strain ser1, active compounds read low 0.965 | S. cerevisiae deletion strains, locus YOR316C, strain cot1, active compounds read low 0.991 | S. cerevisiae deletion strains, locus YPL055C, strain LGE1, active compounds read low 1.03 | [6] 0.991 | S. cerevisiae deletion strains, locus YPR119W, strain clb2, active compounds read low 0.988 | S. cerevisiae deletion strains, locus YPR141C, strain kar3, active compounds read low 0.982 | S. cerevisiae deletion strains, locus YPR163C, strain tif3, active compounds read low 0.972 | S. cerevisiae deletion strains, locus YPR167C, strain met16, active compounds read low 0.994 | S. cerevisiae deletion strains, strain wtn01, active compounds read low 1.02 | S. cerevisiae strains, strain wild type, active compounds read low 0.993
